Source: PubChem BioAssay (NCI)
Several values for one entry are separate records, joined by “and”; a condition that tells them apart may be missing. Equal values may be shown once. About 79,000 compounds went through this panel and 15% of them were active in at least one assay; those are over-represented in the sample as a whole. Activity calls are given as the source filed them. Rule as the data show it: active = growth inhibition above about 70%; inactive = the rest.

Tests used:
[1] = NCI Yeast Anticancer Drug Screen. Data for the rad50 strain (AID 155);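 also: 0% = growth of vehicle-only cultures of the same strain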; details: S. cerevisiae rad50 strain growth inhibition, stronger effect = higher value; at 50.0 µM unless noted
How it was run: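 Inhibition values express reduced yeast growth in compound-treated cultures relative to vehicle-treated controls.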

[2] = NCI Yeast Anticancer Drug Screen. Data for the mec2-1 strain (AID 157); details: S. cerevisiae mec2-1 strain, stronger effect = higher value; at 50.0 µM unless noted
How it was run: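 Test agents were screened against the mec2-1 yeast strain, with defined DNA repair or cell cycle alteration. Growth was scored as inhibition against vehicle-only controls.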

[3] = NCI Yeast Anticancer Drug Screen. Data for the sgs1 mgt1 strain (AID 161);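 also: 0% = growth of cultures given vehicle only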; details: S. cerevisiae sgs1 mgt1 strain, stronger effect = higher value; at 50.0 µM unless noted
How it was run: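 Inhibition of yeast growth, normalised to vehicle-treated controls, is reported for a strain bearing genetic alterations in DNA damage repair.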

[4] = NCI Yeast Anticancer Drug Screen. Data for the cln2 rad14 strain (AID 165);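 also: 0% = growth equal to vehicle treated cultures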; details: S. cerevisiae cln2 rad14 strain, stronger effect = higher value; at 50.0 µM unless noted
How it was run: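 Growth of compound-exposed yeast (cln2 rad14 genotype) measured and expressed as inhibition relative to vehicle.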

[5] = NCI Yeast Anticancer Drug Screen. Data for the bub3 strain (AID 167); details: S. cerevisiae bub3 mutant strain, stronger effect = higher value; at 50.0 µM unless noted
How it was run: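 Steps: expose the mutant yeast strain to compound; grow alongside vehicle-treated cultures; measure growth; express inhibition against the vehicle cultures.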

[6] = NCI Yeast Anticancer Drug Screen. Data for the mlh1 rad18 strain (AID 175); details: S. cerevisiae mlh1 rad18 strain growth inhibition, stronger effect = higher value; at 50.0 µM unless noted
How it was run: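 In this whole-cell yeast screen, a strain with altered DNA damage repair is challenged with compound, and its growth is measured against matched vehicle-treated controls.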

Measured: growth inhibition

CCNc1ncnc2ncn(C)c12
inactive: [1] 18.9% | [2] -6.9% | [3] 15.1% | [4] 12.6% | [5] 15.1% | [6] -0.5%

CC1(O)C2CC3CC(C2)CC1C3 (stereo not drawn)
inactive: [1] -1.1% | [2] -3.1% | [3] -13.3% | [4] -59% | [5] 13.2% | [6] 10.3%

O=c1[nH]cnc2c1ncn2C1OC(CO)C(O)C1O (stereo not drawn)
inactive: [1] 8% and -14.7% | [2] 8.25% and -20.1% | [3] 0.45% and 12.8% | [4] -117% and 5% | [5] 15.4% and 21.7% | [6] 5.85% and 5.3%
